Laboratory results published in PubChem BioAssay AID1851 (National Center for Advancing Translational Sciences (NCATS), 2009).
Several values for one entry are separate records, joined by “and”; a condition that tells them apart may be missing. Identical values can stand only once. The whole screen tested about 16,000 compounds, of which about 5,800 (36%) were called active. Inconclusive results (about 23%) are left out. Calls follow the shape of the dose curve; as a rule, active = well fitted curve in the direction sought with a large enough effect; inconclusive = small, poorly fitted or top-dose-only effect, or effect the other way; inactive = no such curve, though single readings can be large or run the other way. The list shows a part of the results. More than one record can exist for a structure, and the calls need not agree.

What follows are molecules tested against Cytochrome P450 2C19 (Homo sapiens) (UniProt P33261) (assay: Cytochrome panel assay with activity outcomes). Conditions: recombinant CYP, pro-luciferin dealkylation, luminescence, p450-cyp2c19; series mostly up to 57.1 µM.
Sequence of Cytochrome P450 2C19 (Homo sapiens) (P33261 whole entry, looked up): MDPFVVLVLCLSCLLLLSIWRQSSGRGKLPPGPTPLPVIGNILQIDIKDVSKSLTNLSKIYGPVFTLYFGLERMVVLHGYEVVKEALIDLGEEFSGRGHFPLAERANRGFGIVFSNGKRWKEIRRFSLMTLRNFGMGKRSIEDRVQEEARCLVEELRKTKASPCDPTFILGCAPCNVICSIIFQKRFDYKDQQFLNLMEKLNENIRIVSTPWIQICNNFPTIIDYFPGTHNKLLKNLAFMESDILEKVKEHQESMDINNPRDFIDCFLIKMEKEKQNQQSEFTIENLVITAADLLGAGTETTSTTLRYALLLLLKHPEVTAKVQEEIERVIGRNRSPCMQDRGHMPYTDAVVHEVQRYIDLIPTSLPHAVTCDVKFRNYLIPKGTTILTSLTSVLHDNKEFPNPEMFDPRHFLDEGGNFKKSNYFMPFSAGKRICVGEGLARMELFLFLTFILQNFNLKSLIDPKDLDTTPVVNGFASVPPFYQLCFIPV
% is scaled to controls: 0 for no effect and ±100 for the full control effect.

Compound	activity, negative = inhibition	AC50
CCSC(=N)N		inactive
CNCCC=C1c2ccccc2C=Cc2ccccc21	19.1% [at 25.6 µM] (inactive)	
O=C(O)Cc1nn(Cc2ccc(Br)cc2F)c(=O)c2ccccc12		inactive
O=C(O)c1ccccc1-c1ccccc1C(=O)Nc1ccc2c(c1)[nH]c(=O)c1ccccc12	-24.7% [at 11.4 µM] (inactive)	
O=C(C[C@@H]1C=Cc2ccccc2N1C(=O)c1ccccc1)c1ccccc1		0.501 µM (active)
CCCCCCCCN1C(=O)N(C)C(N(O)C(=O)NC)C1(C)C (stereo not given)		7.08 µM (active)
O=C(NC(Cc1ccccc1)C(=O)O)/C(=C\c1ccco1)NC(=O)c1ccc(Br)cc1 (stereo not given)		inactive
C[C@]12CC3CC(N)(C1)C[C@@](C)(C3)C2		inactive and 10 µM (active)
N[C@H](Cn1ccc(=O)n(Cc2ccccc2C(=O)O)c1=O)C(=O)O		inactive
COc1ccc(CCNC(=O)Cn2c(=O)oc3ccccc32)cc1OC		inactive
O=C1c2ccccc2-c2ccc(N(Cc3ccc(Br)cc3)Cc3ccc(Br)cc3)cc21	-10.9% [at 11.4 µM] (inactive)	
CCOc1cc(C2NN=C(c3ccccc3)S2)ccc1OCc1ccccc1Cl (stereo not given)		5.01 µM (active)
N#CCCn1c(=O)c(-c2cccc(C#N)c2)nc2cnc(Oc3ccccc3)nc21		inactive
CC1=NNC(=O)C1CCC(=O)N/N=C\c1ccccc1[N+](=O)[O-] (stereo not given)		inactive
CSC1=N/C(=C\c2ccc(Br)o2)C(=O)S1		10 µM (active)
Cc1cc(=O)[nH]c(-n2[nH]c3c(c2=O)CCCC3)n1		inactive
Nc1nonc1-c1noc(CCCN2C(=O)c3ccccc3C2=O)n1		3.98 µM (active)
COc1ccccc1CNc1ncncc1-c1ccc(C(=O)N(C)C)cc1		inactive
COc1cccc(-c2cncnc2NCc2cccnc2)c1		0.316 µM (active)
CCCn1c2c(c(O)c(C(=O)NCc3ccccc3)c1=O)CCCC2		17.8 µM (active)

Compound	activity, negative = inhibition	AC50
Cc1ccc(CNC(=O)Cc2csc(Nc3nc(=S)[nH]c4ccccc34)n2)cc1		2.24 µM (active)
O=C(Oc1ccccc1)N1CCC2(CC1)CCN(c1ncccn1)CC2		inactive
COc1ccc(/C=C(/C(=O)Nc2ccccc2C(=O)NC(C)C)c2ccccc2)cc1		15.8 µM (active)
COC(=O)[C@@]1(Cc2ccc(OC)cc2)[C@H]2c3cc(C(=O)N4CCCC4)n(CCc4c[nH]c5ccc(O)cc45)c3C[C@H]2CN1C(=O)c1ccccc1		10 µM (active)
Oc1ccc([C@@H]2CNCCc3c2cc(O)c(O)c3Cl)cc1		inactive
O=C1CC(=Nc2ccccc2)NN1c1ccccc1		5.62 µM (active)
CSc1nc2n(n1)C(c1cccc(F)c1)C(C(=O)Nc1ccc(C)cc1C)=C(C)N2 (stereo not given)		inactive
CCn1cc(C(=O)O)c(=O)c2cc(F)c(N3CCN[C@@H](C)C3)c(F)c21		inactive
CCNCc1cc(OCC)c(OCC(=O)NCCc2ccccc2)cc1Cl		1.58 µM (active)
Cc1ccc2nc(NC(=O)CSc3nc4c(c(=O)n3C)SC(C)C4)sc2c1 (stereo not given)		5.62 µM (active)
C[C@@](Cc1ccc(O)c(O)c1)(NN)C(=O)O		inactive
CC(=O)OC[C@@H]1O[C@@H](O/N=C2/C[C@@H](O)[C@@H](O)[C@@H]3[C@H]4C(=O)N(c5ccc(F)cc5F)C(=O)[C@@H]4CC[C@@H]23)[C@H](OC(C)=O)[C@H](OC(C)=O)[C@@H]1OC(C)=O	51.5% [at 11.4 µM] (inactive)	
COc1ccc(NC(=O)c2ccc(-c3ccc(-c4noc(C)n4)cc3C)cc2)cc1OCCN(C)C		inactive
CC1CN(C(=O)CN2C(=O)NC3(CCCCCC3)C2=O)CC(C)O1 (stereo not given)		inactive
CC(=O)Nc1ccc(N2CCCCC2)cc1		31.6 µM (active)
O=C(NC1CCCCC1)C(c1cccs1)N(Cc1cccs1)C(=O)c1ccco1 (stereo not given)		1.58 µM (active)
Cc1nc(Cl)c(C#N)cc1-c1ccccc1		5.62 µM (active)
Cc1cc(C(C#N)c2cccc(Cl)c2)n2ncnc2n1 (stereo not given)		28.2 µM (active)
CCCS(=O)(=O)N1CCCC(C(=O)NCCN2CCC(Cc3ccccc3)CC2)C1 (stereo not given)		inactive
COc1ccc(C(=O)N2CCC3(CCN(C(=O)Nc4cccc(F)c4)CC3)CC2)cc1		inactive

Compound	activity, negative = inhibition	AC50
CC(C)CN1CCC2(CC1)CCN(S(=O)(=O)c1ccccc1)CC2		inactive
CCCCn1nc2cc(C(=O)NCc3ccc(C(F)(F)F)cc3C(F)(F)F)ccc2c1OCC		12.6 µM (active)
CC1CC2(CCCCC2)N2C(=O)C(=O)c3cccc1c32 (stereo not given)		2.82 µM (active)
Cn1cccc1C(=O)N1CCC2(CC1)CCN(c1ccccn1)CC2		inactive
S=C(Nc1ccccc1)Nc1ccccc1C#Cc1ccccc1		3.16 µM (active)
O=C(O)c1c2c(c(O)c3c1CN(C1CCCCC1)CO3)OCN(C1CCCCC1)C2	22.2% [at 11.4 µM] (inactive)	
N#CCCn1c(=O)cnc2cnc(Oc3ccccc3)nc21		inactive
COc1cc(CNC(=O)CCCC/C=C\C(C)C)ccc1O		7.94 µM (active)
COc1ccc(Cl)cc1NC(=O)C12CCC(C)(C(=O)O1)C2(C)C (stereo not given)		1.26 µM (active)
COc1cc2c(cc1NC(=O)Nc1ccccc1)oc1ccccc12		3.55 µM (active)
c1ccc(CN2CC[C@@H](CNc3ncnc4ccccc34)C2)cc1	-7.26% [at 11.4 µM] (inactive)	
CS(=O)(=O)Nc1cccc(-c2nc(Nc3ccc(F)cc3)c3ccccc3n2)c1		7.94 µM (active)
O=C(Nc1cc2c(oc1=O)CCCC2=O)c1ccc(Cl)cc1		22.4 µM (active)
CC(=O)Nc1ccc(S(=O)(=O)NCCc2ccc(F)cc2)cc1		5.01 µM (active)
O=C(NNC(=S)Nc1ccccc1)C1CC1		inactive
COc1ccccc1/C=C/C=N/N1CCN(Cc2cccc3ccccc23)CC1		14.1 µM (active)
O=C(CSc1ccccc1C(=O)O)NCc1ccco1		inactive
Cc1ccc(NC(=O)CN2CCC(NC(=O)Cc3ccccc3)CC2)cc1C		0.0178 µM (active)
CSC(=NC#N)N1CCN(c2ccc(Cl)cc2)CC1		0.708 µM (active)
CCn1c2ccccc2c2cc(N=C3SC(CC(=O)Nc4ccccc4OC)C(=O)N3C)ccc21 (stereo not given)		1.41 µM (active)
